Records with an inconclusive call do not appear. Calls of active or inactive are those of the source. Unless noted, calls come from the whole dose curve; as a rule, active = well fitted curve in the direction sought with a large enough effect; inconclusive = small, poorly fitted or top-dose-only effect, or another doubt; inactive = no such curve, though single readings can be large; an effect the other way counts as inactive or inconclusive.

Assay [1] in a line: MultiTox-Fluor Cytotoxicity Assay - LYMP1-002 - Live Cells (AID 955). The gist of the method:
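Human lymphoblastoid LYMP1-002 cells, 2500/well in complete medium, rested 5 hr at 37 C, then exposed to compounds for 16 hr at 37 C. Live-cell protease cleavage of GF-AFC read by fluorescence (Ex/Em 405/510) after 60 min at room temperature; AC50 from Hill fits.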

Assay [2] can be described thus: MultiTox-Fluor Cytotoxicity Assay - LYMP1-002 - Dead Cells (AID 960). Note: nearly all actives have a fitted effect of over 60% in size. Note: potency is the fitted concentration of half-maximal effect. Summed up:
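Human lymphoblastoid cells (LYMP1-002), 2500/well in complete medium, were exposed to compounds for 16 hr at 37 C. Dead-cell protease activity was read as bis-AAF-R110 fluorescence (Ex/Em 485/520), normalized to DMSO and 15 uM tetraoctylammonium bromide; AC50 from Hill fits.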

Assay [3] can be described thus: MultiTox-Fluor Cytotoxicity Assay - LYMP1-003 - Dead Cells (AID 961). Note: nearly all actives have a fitted effect of over 70% in size. Note: potency is the fitted concentration of half-maximal effect. Summed up: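 LYMP1-003 lymphoblastoid, 2500 cells/well, 5 hr settle then 16 hr cpd at 37 C; MultiTox-Fluor reagent 60 min RT; Ex/Em 485/520 dead-cell signal; norm. DMSO = 0%, 15 uM tetraoctylammonium bromide = 100%; Hill AC50.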
Assay [4] is described as follows: Cell Viability - LYMP1-003 - Assay at 24 hr (AID 963). Note: potency is the fitted concentration of half-maximal effect. Summed up: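 Human lymphoblastoid LYMP1-003 cells (2500/well) were rested 5 hr at 37 C, then exposed to compounds in complete medium for 24 hr at 37 C. Cellular ATP was quantified by CellTiter-Glo luminescence, and AC50 values came from Hill fits of concentration-response data.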
Assay [5] in a line: Cell Viability - LYMP2-003 (AID 965).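 Note: cells exposed to compounds for 24 h before reading; nearly all actives have a fitted effect of over 50% in size.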 Note: potency is the fitted concentration of half-maximal effect. Summed up:
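Seed 2500 lymphoblastoid cells/well; incubate 5 hr, 37 C; add compounds; incubate 24 hr, 37 C; add CellTiter-Glo, 30 min RT; read luminescence. AC50 from Hill fit.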

The nature of assay [6]: Cell Viability - LYMP2-004 (AID 966). Note: nearly all actives have a fitted effect of over 65% in size. Note: potency is the fitted concentration of half-maximal effect. The gist of the method: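 Human lymphoblastoid cells (2500/well) in complete medium were treated with compounds for 24 hr at 37 C, then intracellular ATP was measured by CellTiter-Glo luminescence. AC50 values came from Hill-equation fits of concentration-response data.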
Assay [7] in a line: Cell Viability - LYMP2-009 (AID 968). Note: nearly all actives have a fitted effect of over 55% in size. Note: potency is the fitted concentration of half-maximal effect.
Assay [8] in a line: Cell Viability - LYMP2-013 (AID 970). Note: nearly all actives have a fitted effect of over 55% in size. Note: potency is the fitted concentration of half-maximal effect. Summed up:
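Human lymphoblastoid cells, 2500/well, were preincubated 5 hr at 37 C, then treated with compounds for 24 hr at 37 C in complete medium. Intracellular ATP was read by CellTiter-Glo luminescence; AC50 from Hill-equation fits of concentration-response data.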

Assay [9] can be described thus: Cell Viability - LYMP2-015 (AID 971). Note: nearly all actives have a fitted effect of over 55% in size. Note: potency is the fitted concentration of half-maximal effect. Summed up:
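Human lymphoblastoid cells (2500/well) in complete medium were preincubated 5 hr at 37 C, then compound-treated 24 hr at 37 C. Intracellular ATP was read by CellTiter-Glo luminescence after 30 min at room temperature; AC50 came from Hill-equation concentration-response fits.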

Assay [10] is described as follows: Cell Viability - LYMP2-017 (AID 972). Note: nearly all actives have a fitted effect of over 55% in size. Note: potency is the fitted concentration of half-maximal effect. Summed up:
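Human lymphoblastoid cells (2500/well) were seeded in complete medium, held 5 hr at 37 C, then exposed to compounds for 24 hr at 37 C. Intracellular ATP was read by CellTiter-Glo luminescence after 30 min at room temperature, with AC50 values from Hill-equation fits.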

A short description of assay [11]: Cell Viability - LYMP2-019 (AID 973). Note: nearly all actives have a fitted effect of over 55% in size. Note: potency is the fitted concentration of half-maximal effect. The gist of the method: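 Human lymphoblastoid cells were seeded at 2500 cells/well, preincubated 5 hr at 37 C, then exposed to compounds for 24 hr at 37 C in complete medium. Intracellular ATP was measured by CellTiter-Glo luminescence; AC50 from Hill fits.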
A short description of assay [12]: Cell Viability - LYMP2-021 (AID 974). Note: potency is the fitted concentration of half-maximal effect. Summed up: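 Human lymphoblastoid cells (2500/well) were preincubated 5 hr at 37 C, then exposed to compounds for 24 hr at 37 C in complete medium. Intracellular ATP was read by CellTiter-Glo luminescence; AC50 came from Hill-equation fits of concentration-response data.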
Assay [13] can be described thus: Cell Viability - LYMP2-023 (AID 975). Note: nearly all actives have a fitted effect of over 55% in size. Note: potency is the fitted concentration of half-maximal effect. The gist of the method:
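Human lymphoblastoid cells (2500/well) were preincubated 5 hr at 37 C, then exposed to compounds for 24 hr at 37 C in complete medium. Cellular ATP was read by CellTiter-Glo luminescence, and AC50 came from Hill-equation fits.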

Assay [14] is described as follows: Cell Viability - LYMP2-006 (AID 978). Note: nearly all actives have a fitted effect of over 60% in size. Note: potency is the fitted concentration of half-maximal effect. Summed up: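 Cells are seeded at 2500 per well and rested 5 hr at 37 C. Compounds are added across a concentration series for 24 hr at 37 C, after which ATP is quantified by luciferase luminescence.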
The nature of assay [15]: Cell Viability - LYMP2-007 (AID 979).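 Note: cells exposed to compound for 24 h before reading; nearly all actives have a fitted effect of over 60% in size.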 Note: potency is the fitted concentration of half-maximal effect. The gist of the method: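 Human lymphoblastoid cells (2500/well) were plated in complete medium, incubated 5 hr at 37 C, then exposed to compounds for 24 hr at 37 C. Intracellular ATP was read by CellTiter-Glo luminescence after 30 min at room temperature; AC50 from Hill fits.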
The nature of assay [16]: Cell Viability - LYMP1-003 - Assay at 40 hr (AID 964). Note: series mostly up to about 92 µM; nearly all actives have a fitted effect of over 60% in size. Summed up: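 Human lymphoblastoid LYMP1-003 cells, 2500/well in complete medium, rested 5 hr at 37 C, then exposed to compounds for 40 hr at 37 C. Viability read as intracellular ATP by CellTiter-Glo luminescence; AC50 from Hill fits of concentration-response data.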
Assay [17] in a line: Cell Viability - LYMP2-025 (AID 976). Note: series mostly up to about 92 µM. The gist of the method:
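Human lymphoblastoid LYMP2-025 cells (2500/well) were pre-incubated 5 hr at 37 C, then treated with compounds for 24 hr at 37 C in complete medium. Viability was read as intracellular ATP by CellTiter-Glo luminescence; AC50 from Hill fits.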

The nature of assay [18]: Cell Viability - LYMP2-002 (AID 977).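 Note: series mostly up to about 92 µM; compound exposure lasted 24 h at 37 °C.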 Summed up: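 Human lymphoblastoid LYMP2-002 cells, 2500 per well, exposed to compounds for 24 h at 37 C in complete medium; viability read as intracellular ATP by CellTiter-Glo luminescence, AC50 from Hill fits.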
Assay [19] can be described thus: Cell Viability - LYMP2-005 (AID 967). Note: series mostly up to about 92 µM. Summed up:
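Acute cytotoxicity is scored as a concentration-dependent drop in intracellular ATP in human lymphoblastoid LYMP2-005 cells after 24 h compound treatment. ATP is quantified by luciferase luminescence, and AC50 is derived by Hill-equation modelling.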

The target in assay [20] is Pyruvate kinase PKM (Homo sapiens) (UniProt P14618). The experiment in a line: qHTS Assay for Activators of Human Muscle Pyruvate Kinase (AID 954; active = well fitted curve in the direction sought with a large enough effect, not every such curve was filed as active). Summed up: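 Reaction: 0.1 nM purified PKM2 with 0.5 mM phosphoenolpyruvate and 0.1 mM ADP, room temperature, 1 h. Readout: luciferase-based ATP luminescence after stop reagent. Activators judged against a 0.3 nM enzyme column.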
Chain of Pyruvate kinase PKM (Homo sapiens) (P14618 whole entry, looked up): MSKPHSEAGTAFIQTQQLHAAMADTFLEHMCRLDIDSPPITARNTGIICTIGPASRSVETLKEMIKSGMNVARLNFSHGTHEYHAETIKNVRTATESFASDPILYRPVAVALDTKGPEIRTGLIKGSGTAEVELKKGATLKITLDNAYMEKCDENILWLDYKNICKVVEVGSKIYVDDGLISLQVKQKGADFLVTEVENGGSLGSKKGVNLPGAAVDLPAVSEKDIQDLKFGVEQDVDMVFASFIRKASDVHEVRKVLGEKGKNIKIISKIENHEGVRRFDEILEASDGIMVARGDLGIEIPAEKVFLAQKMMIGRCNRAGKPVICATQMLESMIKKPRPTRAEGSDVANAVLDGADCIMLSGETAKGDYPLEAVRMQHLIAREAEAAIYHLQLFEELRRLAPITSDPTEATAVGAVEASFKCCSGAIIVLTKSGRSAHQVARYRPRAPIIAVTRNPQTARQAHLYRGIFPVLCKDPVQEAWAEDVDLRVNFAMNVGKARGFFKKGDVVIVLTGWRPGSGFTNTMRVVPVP

As to `C=C1C(CCl)(CCl)C2(Cl)C(Cl)C(Cl)C1(Cl)C2(Cl)Cl` (configuration not stated), the Potency result in assay [1] was “inactive”. For the same molecule, the Potency was 31.6 µM (active) in [2]; 50.1 µM (active) in assay [3]; 50.1 µM (active) in assay [4]; 50.1 µM (active) in assay [5]; 39.8 µM (active) in [6]; 39.8 µM (active) in assay [7]. Besides, the Potency in assay [8] was 50.1 µM (active); in [9], 39.8 µM (active); in assay [10], 50.1 µM (active); in assay [11], 39.8 µM (active); in assay [12], 50.1 µM (active); in assay [13] it was 50.1 µM (active). Moreover, the figures for the Potency in [14] and in assay [15] were 50.1 µM (active) and 39.8 µM (active), respectively.
With `C[C@H](CCC(=O)O)[C@H]1CC[C@H]2[C@@H]3CC[C@@H]4C[C@H](O)CC[C@]4(C)[C@H]3C[C@H](O)[C@]12C`, the Potency result in [1], in assay [3], in assay [4], in assay [16], in [5] and in assay [6] was “inactive” in each case. Also, the Potency result in [7], in assay [8], in assay [9], in assay [10], in assay [11] and in [12] was “inactive” throughout. Also, the Potency result in [13], in [14] and in assay [15] was “inactive” throughout. Besides, the molecule was classed as inactive in assay [17] and in [18].
For the molecule `C[C@H](CCC(=O)O)[C@H]1CC[C@H]2[C@@H]3[C@H](O)C[C@@H]4C[C@H](O)CC[C@]4(C)[C@H]3C[C@H](O)[C@]12C`, the Potency result in assay [1], in [2], in [3], in assay [4], in assay [16] and in [5] was “inactive” throughout. Besides, the Potency entry in assay [6], in assay [19], in assay [7], in assay [8], in assay [9] and in assay [10] was “inactive” each time. Also, the Potency entry in assay [11], in assay [12], in assay [13], in assay [14] and in assay [15] was “inactive” in each case. Moreover, the outcome in assay [17] and in [18] was inactive.
Take `O=P(O)(O)O`: the Potency result in assay [1], in assay [2], in assay [3], in assay [4], in [16] and in assay [5] was “inactive” each time. Further, the Potency entry in assay [6], in assay [7], in assay [8], in assay [9], in assay [10] and in assay [11] was “inactive” throughout. The Potency entry in [12], in [13], in assay [14] and in assay [15] was “inactive” each time. In addition, the molecule was called inactive in assay [17] and in assay [18].
On to `OCc1ccccc1`, for which the Potency entry in [1], in assay [2], in [3], in [4], in assay [16] and in assay [5] was “inactive” each time. Besides, the Potency result in assay [6], in [19], in [7], in assay [8], in assay [9] and in [10] was “inactive” each time. In addition, the Potency result in assay [11], in [12], in assay [13], in assay [14] and in [15] was “inactive” throughout. Besides, the result in assay [17] and in assay [18] was inactive.
Turning to `CO/N=C(/C(=O)N[C@@H]1C(=O)N2C(C(=O)O)=C(COC(N)=O)CS[C@H]12)c1ccco1`, the Potency result in assay [1], in assay [3], in assay [4], in [16], in [5] and in assay [6] was “inactive” each time. Moreover, the Potency entry in assay [19], in [7], in [8], in assay [9], in [10] and in assay [11] was “inactive” each time. Also, the Potency entry in [12], in [13], in assay [14] and in [15] was “inactive” throughout. Also, the outcome in assay [17] and in assay [18] was inactive.
`C[C@@](Cc1ccc(O)c(O)c1)(NN)C(=O)O`: the molecule was classed as inactive in [20].
In the case of `Nc1ncnc2c1ncn2[C@H]1CC[C@@H](CO)O1`, the Potency entry in assay [1], in assay [2], in assay [3], in [4], in assay [16] and in assay [5] was “inactive” each time. Moreover, the Potency result in assay [6], in assay [19], in assay [7], in [8], in assay [9] and in assay [10] was “inactive” throughout. The Potency entry in [11], in assay [12], in assay [13], in [14] and in assay [15] was “inactive” throughout. The call in [17] and in [18] was inactive.
As for `ClC(Cl)Cl`, the Potency entry in assay [1], in assay [2], in assay [3], in assay [4], in [16] and in assay [5] was “inactive” each time. Further, the Potency entry in [6], in [19], in assay [7], in assay [8], in assay [9] and in assay [10] was “inactive” in each case. Moreover, the Potency result in assay [11], in assay [12], in assay [13], in assay [14] and in [15] was “inactive” in each case. Also, the result in assay [17] and in [18] was inactive.
Consider `Oc1ccc(/C=C/c2cc(O)cc(O)c2)cc1`, for which the Potency entry in assay [1], in [2], in assay [3], in assay [4], in assay [5] and in assay [6] was “inactive” in each case. In addition, the Potency entry in assay [7], in [8], in assay [9], in assay [10], in [11] and in [12] was “inactive” throughout. Besides, the Potency entry in assay [13], in assay [14] and in assay [15] was “inactive” in each case. Besides, the call in assay [17] and in assay [18] was inactive.
